# High-throughput results deposited in PubChem by National Center for Advancing Translational Sciences (NCATS).
# Hits are enriched below; roughly 12% of the tested compounds scored in any of these assays.
# Marburg entry inh – inhibitors of Marburg virus binding or cell entry; Marburg virus pseudotyped entry inhibition, cell reporter; Potency, µM (series often up to 37.8 µM), without a hit: top-dose activity change, negative = inhibition, actives largely listed as inhibitors; hit rate 1.8% among 300,000; calls by dose curve; tested in HEK293 cells; also: potency is read from the fitted curve at half-maximal effect; % is scaled to controls: 0 for no effect and ±100 for the full control effect
# Shiga toxin inh – blocks Shiga toxin action in Vero cells | Vero cells, Shiga toxin protein synthesis inhibition reporter | inhibition, % at 38.7 µM | hit rate 9.2% among 290,000 | AID 2315; in the data active = inhibition mostly above about 28%, no sharp cut-off; inactive = mostly below about 43%; also: 0% is about no effect
# LASV entry inh – inhibitors of Lassa virus binding or cell entry; hit rate 1.2% among 300,000; Potency, µM (series often up to 37.9 µM), inactives show top-dose activity change, negative = inhibition, actives largely listed as inhibitors; AID 540256; Lassa virus pseudotype entry inhibition, cell reporter; calls by dose curve; tested in HEK293 cells; also: potency is read from the fitted curve at half-maximal effect; % is scaled to controls: 0 for no effect and ±100 for the full control effect; nearly all actives have a fitted effect of over 50% in size
# CHX counter – counter-screen for Shiga toxin inhibitors: cycloheximide protein synthesis inhibition | cell reporter, cycloheximide protein synthesis inhibition counterscreen | max response, % | hit rate 12% among 300,000 | AID 2314; in the data active = max response mostly above about 13%, no sharp cut-off; inactive = mostly below about 14%; also: read at 38.3 µM for the half of the compounds with a filed dose; 0% is about no effect
# * marks the source's active call; other numbers are inactive results; ? = inconclusive; · = no result shown; + = active, no number; [ ] = remark or other dose.
SMILES,Marburg entry inh,Shiga toxin inh,LASV entry inh,CHX counter
CC(CCCN1CCCC1)Nc1ccnc2cc(Cl)ccc12 (configuration not stated),3.5µM*,·,5%[46.1 µM],·
CN(C)CCCN1C(=O)c2oc3ccccc3c(=O)c2C1c1cccs1 (configuration not stated),10%,24*,16%,22*
COC(=O)c1[nH]c2ccccc2c1NC(=O)CN1CCN(C/C=C/c2ccccc2)CC1,18µM*,-13,?,-3
COc1cccc(-c2nnc(-c3ccco3)o2)c1,?,+,?,60*
O=C(N/N=C/c1cccc2ccccc12)c1cccs1,·,87*,·,73*
Cc1[nH]nc(SCC(=O)N2CCCCCC2)c1[N+](=O)[O-],-20%[46.1 µM],29,?,11
CCOC(=O)C1=C(CS(=O)(=O)c2ccc(F)cc2)NC(=O)NC1c1ccc(O)c(O)c1 (configuration not stated),·,-2,·,-6
O=C(COC(=O)COc1cccc(Br)c1)Nc1c(Cl)cccc1Cl,13%[46.1 µM],-2,2%,-5
CCN(CC)CCn1c(=N)n(CCOc2ccccc2)c2ccccc21,4.1µM*,10,21µM*,-5
CC(=O)N1CCSc2ccc(S(=O)(=O)NCCc3ccc(Cl)cc3)cc21,·,-3,·,1
O=S(=O)(N[C@H](CO)c1ccccc1)c1ccc(Br)cc1F,0%,·,?,·
CC1CCN(C(=S)NC(=O)c2ccc(C(C)(C)C)cc2)CC1,·,5,·,5
O=[N+]([O-])c1ccc(-c2csc(Nc3ccccc3)[n+]2Cc2ccccc2)cc1,12%,29*,-2%,33*
COc1cccc(CN2CC(C(=O)NCCC3=CCCCC3)CCC2=O)c1 (configuration not stated),·,17,·,19
COCCn1c(C)cc(C(=O)COC(=O)c2ccc3c(c2)NC(=O)CS3)c1C,?,66*,29%,28*
CCOc1ccc(N2CC(C(=O)Nc3ccccc3C(=O)NC3CC3)CC2=O)cc1 (configuration not stated),6%[46.1 µM],-11,-10%,-1
COCCNC(=S)N/N=C(\C)c1cc2ccccc2o1,?,25*,?,9
Nc1c(-c2ccccc2)cnn1-c1ccc(C(=O)O)cc1,?,88*,?,48*
COC(=O)c1ccccc1NC(=O)c1ccco1,-15%,-5,4%,-1
COc1ccc(CCNc2nc(C)nc3c2oc2ccccc23)cc1OC,13µM*,-1,13µM*,-3
Cc1cc(C)n(-c2nc(NCC3CCCO3)c3c4c(sc3n2)COC(C)(C)C4)n1 (configuration not stated),?,46,?,28*
COc1ccc(-n2nc(C(=O)N3CCN(c4ccccc4OC)CC3)c3c4ccccc4n(C)c3c2=O)cc1,-2%[46.1 µM],·,2%[46.1 µM],·
CC(=O)c1ccc(OCc2cc(C(=O)N(C)CCOc3ccc(C)cc3)no2)cc1,·,81*,·,47*
Cc1ccc(-c2noc(-c3cc4ccccc4oc3=O)n2)cc1,?,42,4%,25*
CC(=O)NNc1ncnc2c1cnn2-c1ccc(C)c(Cl)c1,-16%[46.1 µM],68*,17%,38*
SMILES,Marburg entry inh,Shiga toxin inh,LASV entry inh,CHX counter
C/C(=C\C(=O)c1ccc(C)cc1)Nc1cccc(O)c1,-16%,93*,-26%,43*
COc1ccc2nc(NC(=O)c3cc(S(=O)(=O)N4CCOCC4)ccc3C)sc2c1,2%,-6,-24%,1
O=C(Nc1ccc2c(c1)OCO2)C1C=CC(Br)O1 (configuration not stated),20%,·,·,·
CCN(CC)CC(C)(C)COC(=O)c1oc2ccccc2c1C,-19%[46.1 µM],43*,15%,16
Cc1ccc(OCc2nc(-c3ccccc3)no2)cc1,·,84*,·,45*
Cc1ccc(S(=O)(=O)n2nc(-c3ccc(Cl)cc3)nc2NCc2ccco2)cc1,?,14,?,9
C=CCn1c(SCC(=O)Nc2ccc(C(=O)O)cc2)nnc1-c1cccnc1,·,5,·,2
Cc1ccsc1C(=O)OC(C)C(=O)Nc1ccc(Cl)cn1 (configuration not stated),?,·,-9%,·
CC(C)c1c(C(=O)N/N=C/C=C/c2ccccc2)nnn1-c1nonc1N,·,-6,·,-10
Cc1cccc(N2N=C(C(=O)O)CCC2=O)c1,·,-8,·,1
CN1CCN(Cc2ccc(-c3ccc(Cl)cc3)o2)CC1,?,67,1%,26*
CCOC(=O)C1(Cc2cccc(Cl)c2)CCCN(C(=O)c2c(CC)noc2C)C1 (configuration not stated),·,24*,·,41*
CCC(C(=O)Nc1ccc(C(=O)Nc2ccccc2C(=O)O)cc1)c1ccccc1 (configuration not stated),-10%[46.1 µM],11,-21%[46.1 µM],-2
Cc1ccsc1/C=N/NC(=S)NCCc1ccccc1,-3%,31*,6%,32*
O=C(CSc1nc2ccccc2[nH]1)N/N=C/c1ccco1,?,62*,26%,24*
COC(=O)c1sc(NC(=O)/C=C/c2ccc(C)o2)nc1C,?,56*,?,33*
Cc1ccc(C)c(Cn2c3ccccc3c3cnn(CC(=O)NCCC4=CCCCC4)c(=O)c32)c1,?,·,7%[46.1 µM],·
